# Source: ChEMBL document CHEMBL4513216, “Probing the Open Global Health Chemical Diversity Library for Multistage-Active Starting Points for Next-Generation Antimalarials” (ACS Infect Dis, 2020)
# The campaign covered roughly 65,000 compounds. About 2,100 (3.2%) showed an effect of 50% or more. The median lay at about -52%. Many of the other results were omitted from the sample, so strong results are more common in it than they were.
# Tested on: Plasmodium falciparum
# Assay: Screen against P. falciparum Asexual Blood Stage (ABS), at 5uM
# Format: functional, Dd2
# Details: tested at 5 uM
row,Compound,INHIBITION [%]
1,O=C(c1onc2ccccc12)N1CCC2(CCCNC2)C1 (configuration not stated),-59.1
2,c1cncc(-c2noc(CN3CCc4cncnc4C3)n2)c1,72.9
3,N#Cc1ccc(OC[C@]23COC[C@H]2CN(Cc2nccs2)C3)nc1,-22.3
4,CC(C)N1CCO[C@H]2CN(Cc3cc[nH]n3)C[C@H]21,-62.4
5,CC(C)CN1CCC2(CC1)C(=O)Nc1ccc(C(=O)N(C)C)cc12,-21.2
6,Cc1noc(C)c1CN1CC[C@H]2O[C@@H](C(=O)N3CCCC3)CC[C@H]21,-58.1
7,Cc1ccc(O[C@@H]2C[C@H]3CN(C(=O)Cc4ccccn4)CCN3C2)cc1,-77.2
8,CC(C)(C)c1cn(C[C@H]2CC3CCN2C[C@@H]3C(=O)NC2CC2)nn1 (some centres not stated),-148
9,O=C(CC1CCCC1)NCCNCc1cccc2c1OCCO2,71.6
10,O=C(COc1ccccc1)N1C[C@@H](O)[C@H](N2CCCC2)C1,-15.5
11,CN(C)C(=O)CN1C[C@@H]2OCCN(c3ncc(F)cn3)[C@@H]2C1,-196
12,C[C@@H]1CN(C(=O)C2CCS(=O)(=O)CC2)CC[C@@]1(O)C1CCOCC1,71.2
13,O=C1NC2(CCc3ccccc31)CCN(Cc1cccnc1)C2 (configuration not stated),-111
14,CN(C)c1nc2c(c(NCc3cc(O)ncn3)n1)CCCC2,89.4
15,COc1cccc(CNC(CN2CCN(C)CC2)c2ccccc2)c1 (configuration not stated),82
16,c1cncc(N2CCCC3(CCN(CCN4CCCC4)CC3)C2)c1,92
17,CCOc1cccc(C(C)NCc2ccc(OC)c(OC)c2OC)c1 (configuration not stated),77.6
18,O=C(Cc1ccc(F)cc1)N1CCN(CC(O)c2ccccc2)CC1 (configuration not stated),-18
19,Cn1cccc1C(=O)N1CCN2C[C@H](Oc3cccnc3)C[C@H]2C1,30.4
20,C=Cn1cc(CN2CCN(CC3(c4ccccc4)CC3)CC2)c(C)n1,72.4
21,c1cnc2c(c1)CN(C1CCOC1)CCN2CC1CC1 (configuration not stated),-73.8
22,CC(C)N1[C@H](CN2CCCC2)C[C@@H]2CN(Cc3ccoc3)CC[C@@H]21,76.2
23,Cc1cccc(CN2C(=O)C[C@H]3[C@@H]2CCN3Cc2cccs2)n1,-76.6
24,COc1cc(N2CC[C@@H]3OCCN(C)[C@H]3CC2)ncn1,-67.4
25,NCC1Cc2cc(Cl)cc(-c3cncc(C(=O)N4CCCCC4)n3)c2O1 (configuration not stated),76
26,c1cncc(-c2ccc3c(c2)C2(CCNCC2)CC3)c1,71.1

row,Compound,INHIBITION [%]
1,Cc1nc(NCCC23CCCN2CCC3)cc(C2CCNCC2)n1,-50.1
2,NC1CCN(C2CCN(c3ccc(-c4ccco4)cc3)CC2)CC1,80.3
3,Clc1ccccc1CNC(Cn1cncn1)c1ccccc1 (configuration not stated),-8.41
4,CCOC(=O)N1CC2(CCNCC2)c2cc(Cl)ccc21,78
5,COc1cccc(C2=CCN(CCN3CCCC3=O)CC2)c1,12.8
6,COc1ccc(-c2c(C)nn3c(=N)c(C#N)n[nH]c23)cc1OC,87.8
7,CN1CCCCC1c1cncc(Cl)n1 (configuration not stated),-143
8,CC(O)CN1CCN(C(=O)Cc2ccccc2Cl)CC1 (configuration not stated),-179
9,Cc1nn(-c2ncccn2)c2c1C(c1cnn(C)c1)SCC(=O)N2 (configuration not stated),-15
10,Cc1cccc(CN2CC[C@H]3[C@H]2CCN3Cc2cnn(C)c2)n1,-127
11,O=S1(=O)N(c2ccccc2)C[C@H](O)[C@]12CCNC2,-88.5
12,CC(C)CN1CCCC1c1ccc(C(=O)Nc2cccnc2)s1 (configuration not stated),87.5
13,c1cncc(COC[C@@H]2CCC[C@]23CNCCO3)c1,-12.9
14,CC1=N[C@@]2(CC[C@@H]3CN(CC(C)C)C[C@@H]32)C(=O)N1,-40.1
15,c1cc([C@H]2C[C@@H]3CCN(Cc4nccs4)C[C@H]3O2)ncn1,-99.9
16,N#Cc1cnc2ccccc2c1N1CCNCC1,-3.53
17,COc1ccccc1N1CCC(CNCc2ccc(C#N)cc2)C1 (configuration not stated),94.1
18,Cc1nc[nH]c1CN1CCCC12CCN(c1ccccn1)CC2,-15.3
19,Cc1noc(C)c1CN1CCO[C@H]2CN(Cc3nccn3C)C[C@H]21,-35.4
20,NCC1CCCN(c2nc(-c3ccccc3)nc3c2CCNCC3)C1 (configuration not stated),85.9
21,Cc1cnn(CC(C)NCC(=O)NC2CCOCC2)c1 (configuration not stated),14.5
22,Cc1ccc(N2CCC3(CCCN3Cc3ccn(C)n3)CC2)nn1,-63.5
23,O=C(Cc1cnccn1)N1C[C@@H]2CC[C@H]1CN(Cc1cscn1)C2,-120
24,CN(C)CCN1CCCC12CCCN(C(=O)c1cccnc1)C2 (configuration not stated),-10.1
25,O=C1[C@H]2CN(Cc3cccs3)C[C@H]2CN1c1cncnc1,-85.7
26,CCn1cc(C2=CCN(CCCOc3ccccc3)CC2)cn1,82

row,Compound,INHIBITION [%]
1,CC(=O)Nc1cccc(-c2ccccc2CCN)c1,-108
2,Cc1noc(C)c1CN1CCO[C@H]2CN(Cc3cncn3C)C[C@H]21,-42.6
3,Cc1cc2n(n1)CC(CNC1CCN(Cc3ccccc3C)CC1)CN2 (configuration not stated),71
4,NC(=O)C1CN(C(=O)Cc2cccnc2)CCN(C2CCOCC2)C1 (configuration not stated),-92.3
5,c1ccc(NC[C@@H]2CCC[C@@H]3CN(c4ncccn4)C[C@@H]32)nc1,72.9
6,O=C1CO[C@@H]2CN(Cc3nccs3)C[C@H]2N1Cc1ccncc1,-59.6
7,O=C(N1CCOCC1)N1CCCC2(CCCNC2)C1 (configuration not stated),-45.8
8,Cn1cc(C2SCC(=O)Nc3c2cnn3C(C)(C)C)cn1 (configuration not stated),-6.82
9,COCCNC(=O)c1cn(C(C)(C)C)c2ncccc12,-129
10,COc1cc(CNC(C)Cn2cccn2)cc(OC)c1OC (configuration not stated),-12.2
11,c1cncc(O[C@@H]2CC[C@H]3[C@H]2OCCN3C2CCCC2)c1,-118
12,Cc1ccc(CNC2CC3(CCN(CCO)CC3)c3ccccc32)s1 (configuration not stated),85.4
13,NCC(=O)N1CCCCC1c1ccc(F)cc1 (configuration not stated),85.3
14,COc1cccc(CNCc2ccc(F)cc2Cl)c1O,79.5
15,Cc1ccc(CN2Cc3nnn(C)c3C(COCCN(C)C)C2)s1 (configuration not stated),73.9
16,NC(=O)C1CN(C(=O)Nc2cc(Cl)cc(Cl)c2)CCO1 (configuration not stated),84.9
17,CC(C)(N)C(=O)N1CCCC1c1cncc(Oc2ccccc2)n1 (configuration not stated),78.6
18,c1cncc(N2CCCC3(CN(Cc4cccs4)CCO3)C2)c1 (configuration not stated),-22.7
19,OC[C@H]1CN2CCN(c3ccccn3)C[C@@H]2[C@@H]1c1ccccc1,-11.3
20,O=C(CN1CCCC(c2ccn[nH]2)C1)Nc1nc2c(s1)CCCC2 (configuration not stated),86.1
21,Nc1nc(N)c2c(n1)OC1(COCCN(Cc3nccs3)C1)C2 (configuration not stated),-134
22,CCC(O)(CNCc1cc[nH]n1)c1ccc(Br)cc1 (configuration not stated),76.4
23,c1cc(CN2C[C@@H]3OCCN(CCN4CCCC4)[C@@H]3C2)ccn1,-104
24,CN1CCN(C(=O)Cc2csc(-c3ccsc3)n2)C(c2ccccc2)C1 (configuration not stated),-7.38
25,Cc1nc(CN2CCCC(CCc3ccc(F)c(F)c3)C2)c[nH]1 (configuration not stated),81.9
26,Cc1cc(CN2CC[C@H]3OCC[C@@]3(C(=O)N3CCOCC3)C2)no1,-53.6

row,Compound,INHIBITION [%]
1,Cn1cc(C2NC3(CCCC3)C(=O)N2CC2CC2)c(=O)n(C)c1=O (configuration not stated),-43.9
2,CC(Cc1c(F)cccc1F)NC(=O)Nc1cnn(CC(N)=O)c1 (configuration not stated),-77.1
3,COc1ncccc1CN1C[C@@H]2CN(c3ncccn3)C[C@@H]2C1,5.48
4,Cc1cccc(CN(Cc2ccc(C)o2)C2CC(C)(C)NC(C)(C)C2)n1,77.4
5,c1cc(CN2CCO[C@H]3[C@H](OCCN4CCCC4)CC[C@@H]32)ccn1,-53.4
6,Cc1ccc(CN2CCC3(CC2)C(=O)N(C)c2ccccc23)s1,3.77
7,NC(=O)CCC1CCCN(c2ccnc3cc(F)ccc23)C1 (configuration not stated),83.4
8,CCN1CCc2[nH]cnc2C12CCN(c1ccc(Cl)cn1)CC2,42.9
9,CCC(CC)C(=O)N1CCOC2(CNC2)C1,-94.6
10,Cc1cc(CNC(C)Cn2cncn2)ccc1Br (configuration not stated),-29.8
11,CNc1ncccc1CN1CCN2CCN(C)CC2C1 (configuration not stated),-92.1
12,CNC(=O)[C@H]1C[C@@H]2CCN(Cc3ccncc3)C[C@H]2O1,-70.6
13,O=C1C[C@H]2[C@H](CCN2Cc2ccccn2)N1CC1CC1,-90.1
14,CN(Cc1ncc(C(C)(C)C)o1)CC1CCCN1c1cccnn1 (configuration not stated),80.7
15,CC(C)[C@H](N)C(=O)N1CCSc2ccccc2C1,73.7
16,Fc1ccc(-c2nccnc2C2CCCNC2)cc1 (configuration not stated),76.6
17,Cn1cc(CN2C[C@@H]3CCC[C@@H](OCc4cccnc4)[C@@H]3C2)cn1,-74.7
18,CC1COC2(CCN(C(=O)c3ncoc3C(C)C)CC2)O1 (configuration not stated),-69.9
19,Cc1cnn(CC(C)NCc2ccc(C#N)cc2F)c1 (configuration not stated),-84.2
20,Cc1ccc(CN(CCN(C)C)Cc2c(C)nc3sccn23)o1,84.6
21,c1cncc(OC[C@]23COC[C@H]2CN(Cc2cccs2)C3)c1,-51.7
22,CCN(CC)Cc1ccccc1NC(=O)N(C)Cc1ccccc1O,85
23,CN1CCC2(CC1)C(=O)N(c1cccnc1)c1ccc(F)cc12,59.5
24,CCN(CC)C(=O)c1ccc(NC(=O)CNc2ccc(F)cc2Cl)cc1,-91.8
